In PubChem BioAssay:
Activity calls are given as the source filed them. No rule for the calls is given here.

molecular target: Pantothenate synthetase (Mycobacterium tuberculosis (strain ATCC 25618 / H37Rv)) (UniProt P9WIL5); experiment: Coupled enzyme confirmation of inhibitors against recombinant Mtb PanC (AID 375); details: coupled enzyme assay; at 10 µM, hits give high values;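 also: 0% = full reaction with vehicle and 100% = no enzyme background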
Sequence (P9WIL5 whole entry, looked up): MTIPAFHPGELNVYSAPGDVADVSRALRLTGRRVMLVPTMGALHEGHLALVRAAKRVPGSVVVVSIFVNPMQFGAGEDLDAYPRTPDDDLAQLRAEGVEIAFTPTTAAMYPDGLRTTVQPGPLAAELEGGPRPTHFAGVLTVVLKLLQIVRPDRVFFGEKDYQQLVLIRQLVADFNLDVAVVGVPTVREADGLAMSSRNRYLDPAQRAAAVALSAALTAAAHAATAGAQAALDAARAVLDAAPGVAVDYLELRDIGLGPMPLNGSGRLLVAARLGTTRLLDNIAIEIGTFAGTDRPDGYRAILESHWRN

SMILES | inhibition
CCOC(=O)c1c(NC(=O)CSc2nnc(-c3ccc(OC)cc3)o2)sc2c1CCC2 | 3% (inactive)
CS(=O)(=O)N1CCc2cc(C(=O)N3CCCCC3)ccc21 | 2% (inactive)
CCCn1c(SCC(=O)Nc2ccccc2C(=O)OC)nc2c1c(=O)n(C)c(=O)n2C | 3% (inactive)
O=C(C1CCC(CNc2c(N3CCCCC3)c(=O)c2=O)CC1)N1CCc2ccccc2C1 (configuration not stated) | 0% (inactive)
O=C(NCc1ccco1)c1cccn2c(=O)c3sccc3nc12 | 4% (inactive)
Cc1nn(-c2ccc(F)cc2)c2c1cc(C#N)c1nc3ccccc3n12 | 6% (inactive)
C=CCOc1ccc(/C(O)=C2\C(=O)C(=O)N(CCOC)C2c2cccnc2)cc1 (configuration not stated) | 0% (inactive)
C=C(C)Cn1c(N2CC(C)CC(C)C2)nc2c1c(=O)[nH]c(=O)n2C (configuration not stated) | 0% (inactive)
CNC(=O)c1ccccc1NC(=O)c1c(O)c2c([nH]c1=O)CCCC2 | 7% (inactive)
Cc1ccccc1-c1noc(N)c1C#N | 0% (inactive)
COc1ccc(-c2[nH]nc3c2C(c2ccncc2)C(C#N)=C(N)O3)cc1 (configuration not stated) | 0% (inactive)
O=C(c1cnn2c(C(F)F)cc(C3CC3)nc12)N1CCOCC1 | 1% (inactive)
CC(C)c1cc(C(=O)NCc2ccco2)no1 | 0% (inactive)
Cc1cc(C)n(-c2nc3c(c(=O)n(Cc4ccc(Cl)c(Cl)c4)c(=O)n3C)n2C)n1 | 1% (inactive)
CCOC(=O)/C=C1\SCC(=O)N1Cc1ccc(Br)cc1 | 0% (inactive)
CCOC(=O)c1ccc(NC(=O)CSc2ncccn2)cc1 | 6% (inactive)
O=C(COc1ccc(Cl)cc1)Nc1nc(-c2cccs2)cs1 | 1% (inactive)
C=CCN(CC=C)C(=O)CN1C(=O)c2ccccc2C1=O | 0% (inactive)
CCn1c(COc2cccc3ccccc23)nnc1SCC(N)=O | 9% (inactive)
Cc1cc(C(=O)Nc2nc3c(s2)CCCC3)cs1 | 0% (inactive)
CCOc1ccc(N2CC(C(=O)NCCc3ccc(OC)c(OC)c3)CC2=O)cc1 (configuration not stated) | 0% (inactive)
O=C(CSc1nc2ccc(Cl)cc2[nH]1)NCc1ccco1 | 0% (inactive)
